Results on 105 molecules are retold here after ChEMBL document CHEMBL3988442, “University of Dundee, Small-Polar-MMV Screening Library” (2021).

Hit rate of the full screen: of about 38,000 compounds, about 1,200 (3.2%) showed an effect of 50% or more. The median lay at about -58%. This excerpt belongs to a sample that is enriched for strong results.

This experiment relates to Plasmodium falciparum. The experiment can be described thus: Calibr Malaria Delayed Death Assay SOP. The class given is functional, organism-based. The arrangement: scale not given: in the data most compounds retested in dose-response had high values. Conditions: concentration 4.99e-06 (unit not given; other assays of the set use mol/L).
In the case of `CN(Cc1cnn(C)c1)C(=O)C1CCCN1Cc1ccccn1` (stereo not given), the “Percent Effect” value is listed as -66.14%.
Turning to `Cc1ccc(CN2CCc3ncnc(OC(C)C)c3CC2)s1.O=C(O)C(F)(F)F`, the “Percent Effect” value is recorded as -2.65%.
Take `CCS(=O)(=O)N1CCC(Oc2ccc(C#N)cc2)CC1`: the “Percent Effect” value is -74.03%.
Next, `CC(C)c1nncn1CCNC(=O)c1ccc(Cl)cc1O`: -118.9%.
Take `C[C@@H]1CN(C(=O)c2cccc(F)c2)C[C@]12CCN(c1ccsc1)C2=O`: the “Percent Effect” value was -98.41%.
With `O=C(NCC(=O)N1CCCCC1)c1sccc1C1CC1`, the “Percent Effect” value is reported as -52.19%.
For `C[C@@H]1CN(C2CCN(Cc3nn(C)c4cccc(Cl)c34)CC2)C[C@H](C)O1`, the “Percent Effect” value is listed as -11.21%.
For the molecule `CCC(NC1CCN(S(C)(=O)=O)CC1)c1cccs1` (stereo not given), the “Percent Effect” value is given as -138.1%.
For the molecule `O=C(C(CNCc1ccccc1O)c1ccccc1)N1CCOCC1` (stereo not given), the “Percent Effect” value was 14.02%.
For the molecule `O=C(O)C(F)(F)F.O=C(c1ccco1)N1CCOCC2(CCN(C3CCOCC3)C2)C1` (stereo not given), the “Percent Effect” value is -3.89%.
For the molecule `Oc1cccc(CNC2CCN(CCc3ccncc3)CC2)c1`, the “Percent Effect” value is listed as -23.71%.
For the molecule `CN(C)C(=O)c1nn(C)c2c1CN(Cc1ccoc1)C2`, the “Percent Effect” value is listed as -66.64%.
Regarding `Cc1cc(C)c(-n2cccn2)c(CN2CCOCC(CN(C)C)C2)c1` (stereo not given), the “Percent Effect” value is listed as 34.59%.
`Cc1cncc(C2CCCN(C(=O)c3cn(C)nc3C)C2)n1` (stereo not given): the “Percent Effect” value is listed as -35.12%.
`Cc1nc(C)n(CC2CCCN2Cc2ncc(C(C)(C)C)o2)n1` (stereo not given): the “Percent Effect” value came out at 60.71%.
On to `CC(C)CC(Cc1cccc(Br)c1)C(=O)O` (stereo not given), for which the “Percent Effect” value is given as -132.5%.
Next, `COc1ccc(C(C(=O)O)N(C)CCN2CCCC2)cc1F` (stereo not given): -71.16%.
On to `N#Cc1ccc(CN2CCNC(=O)C2c2cccs2)cc1` (stereo not given), for which the “Percent Effect” value is -98.76%.
With `CC(C)N1CCCC2(CCN(c3nccc(C(F)(F)F)n3)C2)C1=O` (stereo not given), the “Percent Effect” value is listed as -74.1%.
Regarding `COc1cccc(OC2CN(C(=O)c3c(C)noc3C)C2)c1`, the “Percent Effect” value is listed as -22.85%.
In the case of `Cc1cccc(NC(=O)CN(C)C(=O)c2scnc2C)n1`, the “Percent Effect” value is recorded as -36.36%.
Turning to `Cc1ccc(C(CNCc2cccc3c2OCO3)N2CCOCC2)o1` (stereo not given), the “Percent Effect” value amounted to 65.56%.
Regarding `CN(C)c1cc(C(=O)NCc2cccnc2-n2cncn2)ccn1`, the “Percent Effect” value is reported as -24.53%.
In the case of `O=C(N[C@@H]1CCCNC1)C1(Oc2ccc(Cl)cc2)CCNCC1`, the “Percent Effect” value is -19.49%.
Regarding `COc1ccc(S(=O)(=O)NCC(c2cccn2C)N(C)C)cc1F` (stereo not given), the “Percent Effect” value is given as -0.0752%.
As for `Cc1cc(N(Cc2ccccn2)C2CC2)n2nc(C(F)(F)F)nc2n1`, the “Percent Effect” value is -69.19%.
As for `O=C(O)C(F)(F)F.O=S(=O)(c1cccs1)N1Cc2nc(CN3CCCCC3)oc2C1`, the “Percent Effect” value was -52.21%.
With `CC(C)n1c(=O)c2ccccc2n(CCCN(C)C)c1=O.Cl`, the “Percent Effect” value turned out to be 57.86%.
In the case of `CSc1ccc(OCCN2CCNC(=O)C2C)cc1` (stereo not given), the “Percent Effect” value was -33.67%.
In the case of `N#CCSCCCN1CCN(C(=O)c2ccccc2F)CC1`, the “Percent Effect” value is recorded as -147%.
On to `O=C(COc1cccc2c1CCC2=O)NCCOc1ccccc1`, for which the “Percent Effect” value is -101.5%.
Consider `OCc1csc(N2CCCC(COc3cccc(F)c3)C2)n1` (stereo not given), for which the “Percent Effect” value is 81.1%.
As for `Cc1ncnc(N2CCCN(c3nc4ccccc4s3)CC2)c1C`, the “Percent Effect” value is listed as -444.8%.
With `O=C(O)C(F)(F)F.O=C(c1cccs1)N1CC[C@@H]2CN(C3CCOCC3)CCO[C@@H]2C1`, the “Percent Effect” value is given as -28.53%.
As to `CC[C@H]1CN2CC[C@H]1C[C@@H]2CNC(=O)NC1CCCCC1`, the “Percent Effect” value is -27.77%.
Next, `C[C@@H]1CN(C(=O)C2CCS(=O)(=O)CC2)CC[C@@]1(O)C1CCOCC1`: 70.51%.
`COc1cccc(C(c2c(C)n[nH]c2O)c2c(C)n[nH]c2O)c1OC`: the “Percent Effect” value is -4.815%.
Consider `CC(NC(=O)NCCCN1CCCC1=O)c1ccc(Cl)s1` (stereo not given), for which the “Percent Effect” value is given as -33.34%.
Next, `NC(=O)c1ccc(CN2CCC(N3CCCC3)CC2)cc1`: -126.8%; `O=S(=O)(Cc1ccccc1)NCc1ccco1`: -115.6%.
Consider `CCc1nc(C)c(CC(=O)N2CCC3(CC2)OCCCC3OC)c(=O)[nH]1` (stereo not given), for which the “Percent Effect” value was -118.2%.
Next, `COc1ccc(-c2ccc(C3CNCCO3)nc2)cc1.Cl` (stereo not given): 63.33%; `Cc1nn(C)c2nc(N3CCCC3c3nccs3)sc12` (stereo not given): -63.74%.
`CCCC(O)CN1CCC(=O)N(CC)Cc2cc3c(cc21)OCO3` (stereo not given): the “Percent Effect” value is on record as -23.81%.
`Cc1ccc(CNC(C)(C)c2noc(C(C)(C)C)n2)o1`: the “Percent Effect” value is recorded as -93.54%.
Take `CC(O)(CCc1ccccc1)CNC(=O)c1cccs1` (stereo not given): the “Percent Effect” value was -19.61%.
`COc1ccc(CCC(=O)NCc2cc(C)on2)cc1`: the “Percent Effect” value is -56.8%.
As to `Cc1cc(N(Cc2ccccc2F)C2CC2)n2nc(C(F)(F)F)nc2n1`, the “Percent Effect” value was -0.7756%.
In the case of `CC1CCN(CCCNS(=O)(=O)Cc2ccccc2F)CC1`, the “Percent Effect” value was 25.53%.
In the case of `CCN1CCCC2(CCN(Cc3nnc(C4CC4)o3)C2)C1=O` (stereo not given), the “Percent Effect” value is recorded as -40.49%.
`CCn1nc(C)c(CN(CCOC)Cc2ccccn2)c1C`: the “Percent Effect” value worked out at -17.72%.
Take `CCN(CC)C(CNS(=O)(=O)c1ccc(C(N)=O)cc1)c1ccco1` (stereo not given): the “Percent Effect” value is listed as -82.08%.
On to `CCCc1nc2c(c(C)c(C)n2Cc2cccnc2)c(N)c1CC`, for which the “Percent Effect” value came out at 64.11%.
`Clc1ccc(C2(NCc3noc(C4CC4)n3)CCOCC2)cc1`: the “Percent Effect” value is -1.957%.
On to `COCc1ncc(-c2nccn2CCS(C)(=O)=O)cn1`, for which the “Percent Effect” value is -109%.
As for `CS(=O)(=O)C1(CNCc2cccc(-n3cccn3)c2)CCOCC1`, the “Percent Effect” value is recorded as -93.15%.
With `CCC1CN(Cc2c(O)ccc3oc4c(c23)CCCC4)CCO1` (stereo not given), the “Percent Effect” value was 59.59%.
As for `CN(C)CC(=O)N1CCc2ncnc(-c3cncnc3)c2CC1.O=C(O)C(F)(F)F`, the “Percent Effect” value is reported as -41.61%.
Next, `O=C(C1=CCCC1)N1C[C@@H]2COC[C@]2(COCC2CC2)C1`: -77.68%; `CN(C)CCN1CCN(Cc2ccco2)Cc2cccnc21.O=C(O)C(F)(F)F.O=C(O)C(F)(F)F.O=C(O)C(F)(F)F`: 11.84%.
In the case of `Cc1cccc(C(=O)N2CC[C@@H]3CN(c4ncccn4)CCO[C@@H]3C2)c1`, the “Percent Effect” value was 3.612%.
In the case of `Cc1sc2nc(CCN)nc(N3CCS(=O)(=O)CC3)c2c1C` it was -119.4%.
As for `CCOCc1ccc(CNC2=NCCCN2)cc1.I`, the “Percent Effect” value worked out at 55.49%.
Turning to `COc1ccc2c(c1)OCC(CNC(=O)c1ccc3[nH]nnc3c1)C2` (stereo not given), the “Percent Effect” value was -64.67%.
With `Cc1ccc2c(c1)CCC21CCN(CCO)CC1`, the “Percent Effect” value was 15.58%.
In the case of `CNC(=O)[C@@]12CCC3(CCNCC3)[C@@H]1CN(S(C)(=O)=O)C2` it was -13.04%.
For the molecule `CSc1ccc(CNC2CCN(CCc3ccncc3)CC2)cc1`, the “Percent Effect” value is on record as 92.6%.
For the molecule `CC(O)CN1CCC(CN(C)Cc2cc(F)cc3cccnc23)CC1` (stereo not given), the “Percent Effect” value was 86.77%.
In the case of `COc1cccc(CN2CCCC2c2c(C)nn(C)c2C)c1` (stereo not given) it was 21.41%; in that of `Cc1ccccc1N1CCN(C(=O)CC(C)C)CC1`, -106.5%.
In the case of `Cc1cnn(CCNCC(O)c2ccc(F)c(F)c2)c1` (stereo not given), the “Percent Effect” value is 43.94%.
Next, `Cc1cnc(NC(=O)CSC2CCc3ccccc3NC2=O)s1` (stereo not given): -9.765%; `COc1c(C)cnc(CN2CCC(N(C)C(C)C(N)=O)CC2)c1C` (stereo not given): 77.51%.
In the case of `Fc1ccc(Sc2ccccc2CNC2=NCCN2)cc1.I` it was 79.96%.
In the case of `Cc1nnc(CN2CCN(Cc3nccn3C)CC2)n1C` it was -20.51%.
Turning to `Cl.Cl.O[C@@H]1C[C@@](CNCc2ccc(F)cc2)(COc2cccnc2)C[C@@H]1O`, the “Percent Effect” value was 40.62%.
As for `CCNc1ccnc(CN2CCCC2C(=O)Nc2nccs2)c1` (stereo not given), the “Percent Effect” value is 94.9%.
In the case of `OC[C@@H]1CCCN1c1nccc(-c2c[nH]nc2-c2ccncc2)n1`, the “Percent Effect” value is on record as 66.81%.
In the case of `CN(CCCc1ccccc1)C(=O)c1ccccc1NCC(=O)O` it was -16.6%; in that of `O=C(NCC(O)COc1ccc(C(F)(F)F)cc1)Nc1nncs1` (stereo not given), -99.86%.
Next, `Clc1cc(CN2CCCN3CCCC3C2)c2ncccc2c1` (stereo not given): 88.94%; `CN(Cc1ccsc1)C(=O)CNC(=O)N1CCc2ccccc2C1`: -30.75%; `Cc1ncnc2c1CCN(CC(=O)N(C)C)CC2.O=C(O)C(F)(F)F`: -30.27%.
As for `Cc1nccn1-c1cccc(C2CCCN(C3CCCC3)C2)n1` (stereo not given), the “Percent Effect” value is -3.48%.
In the case of `Cc1cccc(CN2CCCC3(CCN(CC4CCCO4)CC3)C2)n1.O=C(O)C(F)(F)F.O=C(O)C(F)(F)F` (stereo not given), the “Percent Effect” value is listed as 42.53%.
For the molecule `COc1ccc(C[C@H]2CN(C(=O)c3ccncc3)CC[C@@H]2OC)cc1.O=C(O)C(F)(F)F`, the “Percent Effect” value is reported as -34.29%.
On to `COC(=O)c1cc2c(=O)n(C3CC3)ccc2nc1C`, for which the “Percent Effect” value is reported as -61.53%.
In the case of `O=C(O)C(F)(F)F.O=C(O)C(F)(F)F.c1cc2nc(C3CCN(CC4CC4)CC3)nn2cc1N1CCCC1` it was -27.34%; in that of `Cc1nnc(C(C)NCC2(c3ccc(Cl)cc3)CCCC2)o1` (stereo not given), -5.972%.
Take `Cc1ccc(C)c(S(=O)(=O)NCCOc2ccc3nnc(C)n3n2)c1`: the “Percent Effect” value is listed as -6.832%.
With `Cc1cc(C)n(Cc2ccc(-c3noc(C(=O)NCCO)n3)cc2)n1`, the “Percent Effect” value is given as -66.65%.
For the molecule `Cc1ccc(C(=O)N2CCCC3(C2)C(=O)N(C)c2ccccc23)c(=O)[nH]1` (stereo not given), the “Percent Effect” value is listed as -167.7%.
With `CC[C@H]1CN2CC[C@H]1C[C@@H]2CNCc1ccc(OC)cc1`, the “Percent Effect” value is 6.891%.
In the case of `CCc1ncnc2c1CCN(S(=O)(=O)CC)CC2`, the “Percent Effect” value is reported as -41.95%.
Take `Cn1ccnc1CN1CCCN(C(=O)c2ccc(Cl)o2)CC1`: the “Percent Effect” value is given as -26.42%.
Turning to `Cc1ccn(CCC(=O)NCc2ccc(C)o2)n1`, the “Percent Effect” value was -117.2%.
Next, `CC(NC(=O)N1CCCCCC1)c1ccc(S(N)(=O)=O)cc1` (stereo not given): -106.8%; `CC(C)(C)CN1CCCC12CCN(S(=O)(=O)c1ccccc1)C2.O=C(O)C(F)(F)F` (stereo not given): 29.05%; `CN(Cc1cccnc1)[C@@H]1CN(Cc2nccn2C)[C@@H]2CCCO[C@H]12.O=C(O)C(F)(F)F.O=C(O)C(F)(F)F.O=C(O)C(F)(F)F.O=C(O)C(F)(F)F`: -14.02%.
Consider `Cc1cc(C)n(CC2CCCN2CC(=O)N(C)CCC#N)n1` (stereo not given), for which the “Percent Effect” value is listed as -49.25%.
With `CCc1nc(C2CCCN2C(=O)CCCn2cccn2)no1` (stereo not given), the “Percent Effect” value was -167.4875%.
Next, `Cc1ccc(S(=O)(=O)N2C[C@H](C3CC3)[C@@H](N)C2)cc1F`: 14.36%.
For the molecule `O=C(NCCc1cccs1)NC1CCN(c2ncccn2)CC1`, the “Percent Effect” value is given as -296.1%.
Next, `Cc1cccc(CN2C(=O)C[C@H]3[C@@H]2CCN3Cc2ccccn2)n1.O=C(O)C(F)(F)F.O=C(O)C(F)(F)F.O=C(O)C(F)(F)F`: -25.52%.
Take `CC(C)N1CCC2(CC1)CC(NS(C)(=O)=O)c1ccccc1O2.O=C(O)C(F)(F)F` (stereo not given): the “Percent Effect” value is given as -16.02%.
